From PubChem BioAssay (NCI)
This is part of a sample that, as a whole, favours compounds with a hit. Of some 79,000 tested, about 15% had one in any assay. Unmarked numbers belong to inactive results. Calls of active or inactive are those of the source. Cut-off read from the data, not from the text of the source: active = growth inhibition above about 70%; inactive = the rest.

Columns and labels:
[1] = NCI Yeast Anticancer Drug Screen. Data for the rad50 strain (AID 155);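 note: 0% = growth of vehicle-only cultures of the same strain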; conditions: S. cerevisiae rad50 strain growth inhibition, active compounds read high
Outline: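 Compounds were tested on a yeast strain with an engineered DNA damage repair alteration; the reported value is growth inhibition normalised to vehicle treatment.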

[2] = NCI Yeast Anticancer Drug Screen. Data for the mec2-1 strain (AID 157); conditions: S. cerevisiae mec2-1 strain, active compounds read high
Outline: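 Strain: mec2-1 (DNA repair/cell cycle alteration). Compound exposure, then growth measured; inhibition expressed relative to vehicle.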

[3] = NCI Yeast Anticancer Drug Screen. Data for the sgs1 mgt1 strain (AID 161);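 note: 0% = growth of cultures given vehicle only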; conditions: S. cerevisiae sgs1 mgt1 strain, active compounds read high
Outline: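 Inhibition of yeast growth, normalised to vehicle-treated controls, is reported for a strain bearing genetic alterations in DNA damage repair.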

[4] = NCI Yeast Anticancer Drug Screen. Data for the cln2 rad14 strain (AID 165);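 note: 0% = growth equal to vehicle treated cultures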; conditions: S. cerevisiae cln2 rad14 strain, active compounds read high
Outline: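 Compounds are applied to the cln2 rad14 yeast strain, and growth is then compared with that of vehicle-treated cultures to give inhibition.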

[5] = NCI Yeast Anticancer Drug Screen. Data for the bub3 strain (AID 167); conditions: S. cerevisiae bub3 mutant strain, active compounds read high
Outline: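 Growth of a checkpoint-deficient yeast mutant is measured after compound exposure. Values represent inhibition relative to vehicle.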

[6] = NCI Yeast Anticancer Drug Screen. Data for the mlh1 rad18 strain (AID 175); conditions: S. cerevisiae mlh1 rad18 strain growth inhibition, active compounds read high
Outline: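 Read-out is yeast growth inhibition, calculated against vehicle-only controls. The compound was applied to a strain engineered with DNA damage repair alterations.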

[7] = at 5.0 µM (retest, dose inferred, filed as 0.5)
[8] = at 50.0 µM (retest, dose inferred, filed as 5.0)

Structure (SMILES)	growth inhibition [1, 7]	growth inhibition [1, 8]	growth inhibition ([1]; at 50.0 µM)	growth inhibition [2, 7]	growth inhibition [2, 8]	growth inhibition ([2]; at 50.0 µM)	growth inhibition [3, 7]	growth inhibition [3, 8]	growth inhibition ([3]; at 50.0 µM)	growth inhibition [4, 7]	growth inhibition [4, 8]	growth inhibition ([4]; at 50.0 µM)	growth inhibition [5, 7]	growth inhibition [5, 8]	growth inhibition ([5]; at 50.0 µM)	growth inhibition [6, 7]	growth inhibition [6, 8]	growth inhibition ([6]; at 50.0 µM)
O=C(O)c1c2c(cc3c1CC1(Cc4cc5c(cc4C1=O)CCC5)C3)CCC2 (stereo not drawn)	67%	67%	89.4% (active)	58%	58%	87.5% (active)	57%	57%	87.3% (active)	37%	37%	88.7% (active)	42%	42%	87.2% (active)	55%	55%	86.5% (active)
CN(C)c1ccc(C(=C2C=CC(=[N+](C)C)C=C2)c2ccc(N(C)C)cc2)cc1 (tested in a mixture with another compound)	98% (active)	90% (active)	87.5% (active)	99% (active)	93% (active)	88% (active)	98% (active)	95% (active)	89.7% (active)	99% (active)	95% (active)	87.7% (active)	98% (active)	93% (active)	88.5% (active)	98% (active)	91% (active)	86.5% (active)
CCN(CC)CCOC(=O)CCN1CC2CCC(CC2)C1	14%	15%	-35.6%	13%	7%	-22.1%	17%	4%	-23.9%	23%	3%	9.4%	0%	-4%	-32.8%	18%	10%	-21.4%
Oc1ccc(/C=N/NC(=S)Nc2ccccc2)nc1	1%	53%	82.8% (active)	4%	60%	86.8% (active)	6%	69%	82.8% (active)	-9%	42%	68.7%	11%	72% (active)	84.3% (active)	0%	78% (active)	84.2% (active)
O=Nc1c(O)ccc2ccccc12.[Fe].[Na+]	7%	97% (active)	97.2% (active)	14%	98% (active)	97.7% (active)	8%	98% (active)	98.5% (active)	-2%	96% (active)	96.6% (active)	13%	98% (active)	97.6% (active)	4%	97% (active)	96.2% (active)
Nc1c(F)cccc1F	-2%	8%	-16.3%	2%	0%	11.6%	-3%	1%	-5.95%	2%	-6%	20.4%	2%	7%	-1.15%	0%	3%	-8.3%
